Laboratory results from the supplement of paper PMC10849652.
About 8,800 targets were measured; listed, in parts, are those with a hit and a random draw of the rest. About 0.5% of all pairs of compound and target were hits.

How the values were obtained:
Test in all cases: log2 fold change, soluble protein after heating vs DMSO (PISA); higher = thermal stabilisation; K562 lysate, 10 uM; active = over 0.2 and 3.5 SD of the protein, either way, in both replicates (recomputed)
vemurafenib = compound: CCCS(=O)(=O)Nc1ccc(F)c(C(=O)c2c[nH]c3ncc(-c4ccc(Cl)cc4)cc23)c1F [vemurafenib]
In short: (§1)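 To prepare the extract, K562 pellets were dounce-homogenised in PBS pH 7.4 with 1 mM MgCl2, giving crude material at 1 mg/mL protein. This was treated with 10 μM compound for 30 min, then heated in aliquots for 3 min over 48°C-58°C before pooling and addition of NP-40 to 0.5% at 4°C. Centrifugation at 21,000xg for 90 min left soluble protein in the supernatant, which TMTpro 16plex LC-MS/MS quantified with equalised channel sums. Results are log-two fold changes in thermal stability compared with solvent controls, from duplicates.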

[1] = compound: CCCS(=O)(=O)Nc1ccc(F)c(C(=O)c2c[nH]c3ncc(Cl)cc23)c1F
In short: as §1

barasertib = compound: CCN(CCCOc1ccc2c(Nc3cc(CC(=O)Nc4cccc(F)c4)[nH]n3)ncnc2c1)CCOP(=O)(O)O [barasertib]
In short: as §1

[2] = compound: CC[C@@H]1C(=O)N(C)c2cnc(Nc3ccc(C(=O)NC4CCN(C)CC4)cc3OC)nc2N1C1CCCC1
In short: as §1

volasertib = compound: CC[C@@H]1C(=O)N(C)c2cnc(Nc3ccc(C(=O)N[C@H]4CC[C@H](N5CCN(CC6CC6)CC5)CC4)cc3OC)nc2N1C(C)C [volasertib]
In short: as §1

[3] = compound: CCn1c(C(=O)N(C2CC2)C2CC2)cc2c3c(ncn3C)c(Nc3cc(C)n(C)n3)nc21
In short: as §1

[4] = compound: CCn1cc(-c2ccnc3[nH]c(-c4cccc(CN(C)C)c4)cc23)c(-c2ccc(NC(=O)N(C)C)cc2)n1
In short: as §1

[5] = compound: CN1CCC(CNc2ccc3ncc(-c4cccc(OC(F)(F)F)c4)n3n2)CC1
In short: as §1

saracatinib = compound: CN1CCN(CCOc2cc(OC3CCOCC3)c3c(Nc4c(Cl)ccc5c4OCO5)ncnc3c2)CC1 [saracatinib]
In short: as §1

sotrastaurin = compound: CN1CCN(c2nc(C3=C(c4c[nH]c5ccccc45)C(=O)NC3=O)c3ccccc3n2)CC1 [sotrastaurin]
In short: as §1

Measured: log2 fold change

CLCN3 isoform 2 (UniProt P51790)
inactive: vemurafenib -0.015 | [1] 0.052 | barasertib -0.004 | [2] 0.003 | volasertib -0.022 | [3] -0.024 | [4] -0.039 | [5] 0.013 | saracatinib -0.018 | sotrastaurin 0.054

COMT (UniProt P21964)
inactive: vemurafenib -0.052 | [1] 0.012 | barasertib 0.024 | [2] -0.101 | volasertib -0.056 | [3] 0.039 | [4] 0.026 | [5] 0.005 | saracatinib 0.008 | sotrastaurin 0.036

CKAP5 (UniProt Q14008)
inactive: vemurafenib -0.023 | [1] -0.013 | barasertib 0.003 | [2] -0.002 | volasertib -0.021 | [3] 0.022 | [4] -0.016 | [5] -0.033 | saracatinib 0.005 | sotrastaurin 0.025

CUX1 isoform 3 (UniProt P39880)
inactive: vemurafenib 0.059 | [1] -0.012 | barasertib -0.011 | [2] 0.028 | volasertib -0.004 | [3] -0.006 | [4] 0.107 | [5] -0.152 | saracatinib 0.018 | sotrastaurin 0.029

CSK (UniProt P41240)
inactive: vemurafenib 0.43 | [1] 0.304 | barasertib 0.187 | [2] -0.046 | volasertib -0.09 | [3] -0.068 | [4] 0.015 | [5] 0.096 | saracatinib 0.37 | sotrastaurin -0.043

DDX20 (UniProt Q9UHI6)
inactive: vemurafenib -0.058 | [1] 0.018 | barasertib 0.011 | [2] -0.087 | volasertib -0.061 | [3] 0.036 | [4] -0.037 | [5] -0.094 | saracatinib 0.036 | sotrastaurin 0.004

CTNND1 isoform 3 (UniProt O60716)
inactive: vemurafenib 0.06 | [1] 0.037 | barasertib 0.036 | [2] -0.034 | volasertib -0.098 | [3] 0.073 | [4] -0.032 | [5] 0.004 | saracatinib -0.012 | sotrastaurin 0.024

CNOT6L (UniProt Q96LI5)
inactive: vemurafenib 0.035 | [1] -0.007 | barasertib 0.065 | [2] -0.006 | volasertib 0.006 | [3] 0.078 | [5] 0.107 | saracatinib 0.048 | sotrastaurin -0.019
active: [4] -0.422

DIAPH3 (UniProt Q9NSV4)
inactive: vemurafenib 0.041 | [1] 0.028 | barasertib 0.057 | [2] -0.023 | volasertib -0.099 | [3] 0.058 | [4] -0.098 | [5] -0.092 | saracatinib 0.053 | sotrastaurin 0.064

CTNNBL1 (UniProt Q8WYA6)
inactive: vemurafenib 0.004 | [1] 0.016 | barasertib 0.005 | [2] -0.042 | volasertib -0.041 | [3] -0.16 | [4] -0.013 | [5] -0.091 | saracatinib 0.023 | sotrastaurin 0.015

DPH5 isoform 5 (UniProt Q9H2P9)
Chain of UniProt Q9H2P9 (Q9H2P9 whole entry, looked up): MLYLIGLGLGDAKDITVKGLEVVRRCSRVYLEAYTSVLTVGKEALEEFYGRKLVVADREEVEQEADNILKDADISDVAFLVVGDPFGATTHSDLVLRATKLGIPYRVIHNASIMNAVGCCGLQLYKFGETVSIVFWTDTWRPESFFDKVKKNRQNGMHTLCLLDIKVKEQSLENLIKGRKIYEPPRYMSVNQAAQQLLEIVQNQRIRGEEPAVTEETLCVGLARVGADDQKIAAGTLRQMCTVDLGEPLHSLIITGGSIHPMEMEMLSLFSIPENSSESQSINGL
inactive: vemurafenib 0.144 | [1] 0.016 | barasertib -0.05 | [2] 0.16 | volasertib 0.273 | [3] -0.011 | [4] 0.182 | [5] 0.033 | saracatinib -0.029 | sotrastaurin 0.049

CLUH (UniProt O75153)
inactive: vemurafenib -0.03 | [1] 0.014 | barasertib 0.024 | [2] 0.012 | volasertib -0.02 | [3] -0.009 | [4] -0.024 | [5] 0.117 | saracatinib 0.011 | sotrastaurin 0.01

CNP (UniProt P09543)
inactive: vemurafenib 0.005 | [1] -0.011 | barasertib 0.003 | [2] -0.097 | volasertib -0.022 | [3] 0.019 | [4] -0.023 | [5] -0.028 | saracatinib 0.01 | sotrastaurin -0.008

DAZAP1 (UniProt Q96EP5)
inactive: vemurafenib 0.036 | [1] 0.043 | barasertib -0.017 | [2] 0.016 | volasertib 0.011 | [3] 0.065 | [4] 0.129 | [5] 0.032 | saracatinib 0.003 | sotrastaurin -0.109

CLIP1 isoform 1 (UniProt P30622)
Chain of UniProt P30622 (P30622 whole entry, looked up): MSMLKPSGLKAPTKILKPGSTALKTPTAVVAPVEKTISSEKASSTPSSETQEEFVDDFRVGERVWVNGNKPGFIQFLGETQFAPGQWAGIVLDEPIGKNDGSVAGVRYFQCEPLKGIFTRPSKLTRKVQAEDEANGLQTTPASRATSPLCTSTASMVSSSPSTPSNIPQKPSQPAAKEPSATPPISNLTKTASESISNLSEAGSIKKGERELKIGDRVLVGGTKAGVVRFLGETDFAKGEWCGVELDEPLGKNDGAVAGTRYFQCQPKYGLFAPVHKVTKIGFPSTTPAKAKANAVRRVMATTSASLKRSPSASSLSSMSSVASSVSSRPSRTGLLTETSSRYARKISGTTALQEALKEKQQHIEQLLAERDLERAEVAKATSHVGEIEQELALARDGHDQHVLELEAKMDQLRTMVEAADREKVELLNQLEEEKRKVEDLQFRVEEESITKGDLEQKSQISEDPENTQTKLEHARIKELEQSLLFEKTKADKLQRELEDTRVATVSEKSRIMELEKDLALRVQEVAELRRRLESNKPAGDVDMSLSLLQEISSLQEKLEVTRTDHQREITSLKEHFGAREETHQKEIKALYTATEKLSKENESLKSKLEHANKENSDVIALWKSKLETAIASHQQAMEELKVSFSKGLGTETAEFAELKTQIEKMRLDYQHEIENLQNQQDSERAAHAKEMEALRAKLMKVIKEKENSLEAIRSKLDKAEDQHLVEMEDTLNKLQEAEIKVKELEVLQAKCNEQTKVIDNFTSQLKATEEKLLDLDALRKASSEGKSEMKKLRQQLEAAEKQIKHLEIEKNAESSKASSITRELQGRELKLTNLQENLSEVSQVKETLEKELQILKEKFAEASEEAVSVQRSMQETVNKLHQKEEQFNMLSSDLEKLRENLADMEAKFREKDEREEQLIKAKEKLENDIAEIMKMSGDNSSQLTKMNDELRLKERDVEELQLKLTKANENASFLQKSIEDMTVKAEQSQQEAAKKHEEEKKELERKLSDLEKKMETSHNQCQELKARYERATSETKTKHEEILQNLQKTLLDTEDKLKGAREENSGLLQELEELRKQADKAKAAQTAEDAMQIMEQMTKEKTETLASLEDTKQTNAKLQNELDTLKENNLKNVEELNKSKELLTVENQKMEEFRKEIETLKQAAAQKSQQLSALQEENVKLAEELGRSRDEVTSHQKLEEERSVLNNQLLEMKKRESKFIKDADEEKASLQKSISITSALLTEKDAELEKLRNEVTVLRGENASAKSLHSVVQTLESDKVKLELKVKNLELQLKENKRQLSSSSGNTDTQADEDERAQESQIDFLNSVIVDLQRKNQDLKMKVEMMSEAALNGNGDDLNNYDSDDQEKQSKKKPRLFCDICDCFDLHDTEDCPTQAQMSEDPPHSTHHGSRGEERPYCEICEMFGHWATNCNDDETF
inactive: vemurafenib -0.011 | [1] 0.016 | barasertib -0.011 | [2] 0.034 | volasertib 0.034 | [3] -0.03 | [4] -0.055 | [5] 0.02 | saracatinib 0.021 | sotrastaurin 0.008

CNDP2 (UniProt Q96KP4)
active: [4] -0.343 | [5] 0.278
inactive: vemurafenib 0.01 | [1] 0.023 | barasertib -0.01 | [2] 0.11 | volasertib 0.041 | [3] -0.032 | saracatinib 0.01 | sotrastaurin 0.013

DICER1 (UniProt Q9UPY3)
Chain of UniProt Q9UPY3 (Q9UPY3 whole entry, looked up): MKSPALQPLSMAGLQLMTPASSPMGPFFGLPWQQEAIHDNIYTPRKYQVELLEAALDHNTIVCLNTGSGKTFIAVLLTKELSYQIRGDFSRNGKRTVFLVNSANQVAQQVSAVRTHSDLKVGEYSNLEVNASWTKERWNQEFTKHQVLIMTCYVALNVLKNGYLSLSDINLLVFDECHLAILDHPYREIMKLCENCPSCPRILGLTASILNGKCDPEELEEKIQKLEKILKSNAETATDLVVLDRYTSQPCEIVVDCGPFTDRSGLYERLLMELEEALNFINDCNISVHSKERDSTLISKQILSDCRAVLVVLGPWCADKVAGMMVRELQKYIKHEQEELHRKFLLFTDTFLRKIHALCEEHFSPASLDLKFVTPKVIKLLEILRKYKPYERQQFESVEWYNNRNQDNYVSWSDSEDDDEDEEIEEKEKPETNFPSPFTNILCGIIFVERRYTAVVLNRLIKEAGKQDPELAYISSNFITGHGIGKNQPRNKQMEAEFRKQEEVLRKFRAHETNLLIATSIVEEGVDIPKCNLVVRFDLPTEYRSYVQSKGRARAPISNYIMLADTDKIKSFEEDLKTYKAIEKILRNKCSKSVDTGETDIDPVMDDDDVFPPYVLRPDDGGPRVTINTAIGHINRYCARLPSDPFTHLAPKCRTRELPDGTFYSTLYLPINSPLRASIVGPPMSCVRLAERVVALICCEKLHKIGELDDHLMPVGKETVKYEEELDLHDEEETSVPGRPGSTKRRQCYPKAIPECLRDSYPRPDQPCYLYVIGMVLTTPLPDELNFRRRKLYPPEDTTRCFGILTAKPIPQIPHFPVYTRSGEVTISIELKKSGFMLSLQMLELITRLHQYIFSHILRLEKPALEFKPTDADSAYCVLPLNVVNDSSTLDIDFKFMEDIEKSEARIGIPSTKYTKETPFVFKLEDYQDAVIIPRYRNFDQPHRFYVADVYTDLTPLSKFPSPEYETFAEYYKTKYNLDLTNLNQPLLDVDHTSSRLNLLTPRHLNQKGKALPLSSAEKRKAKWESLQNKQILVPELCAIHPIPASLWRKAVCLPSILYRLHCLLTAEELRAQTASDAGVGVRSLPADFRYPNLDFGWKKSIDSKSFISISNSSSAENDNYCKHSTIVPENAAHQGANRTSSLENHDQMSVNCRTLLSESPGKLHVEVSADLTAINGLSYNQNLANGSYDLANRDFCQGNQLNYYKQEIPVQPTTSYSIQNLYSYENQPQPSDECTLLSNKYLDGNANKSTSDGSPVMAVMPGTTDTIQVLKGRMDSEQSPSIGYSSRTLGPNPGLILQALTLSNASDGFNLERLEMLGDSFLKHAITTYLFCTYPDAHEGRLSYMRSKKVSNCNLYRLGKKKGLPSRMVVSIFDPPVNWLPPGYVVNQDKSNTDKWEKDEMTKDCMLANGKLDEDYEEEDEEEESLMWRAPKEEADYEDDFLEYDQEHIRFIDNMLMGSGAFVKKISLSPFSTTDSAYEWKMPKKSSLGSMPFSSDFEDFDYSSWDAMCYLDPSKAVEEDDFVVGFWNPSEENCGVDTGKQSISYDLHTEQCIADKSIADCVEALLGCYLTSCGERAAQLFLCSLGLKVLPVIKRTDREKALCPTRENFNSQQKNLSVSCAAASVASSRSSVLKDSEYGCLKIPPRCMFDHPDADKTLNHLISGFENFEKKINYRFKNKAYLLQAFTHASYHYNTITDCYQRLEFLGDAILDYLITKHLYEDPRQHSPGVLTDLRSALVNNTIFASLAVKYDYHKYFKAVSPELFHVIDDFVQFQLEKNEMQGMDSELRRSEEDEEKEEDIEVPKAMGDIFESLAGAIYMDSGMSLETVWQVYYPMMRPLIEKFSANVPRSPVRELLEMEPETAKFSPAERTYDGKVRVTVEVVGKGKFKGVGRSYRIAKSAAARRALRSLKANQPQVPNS
inactive: vemurafenib -0.002 | [1] 0.05 | barasertib 0.01 | [2] 0.003 | volasertib -0.068 | [3] 0.021 | [4] 0.275 | [5] 0.036 | saracatinib 0.005 | sotrastaurin -0.018

CORO7 isoform 3 (UniProt P57737)
inactive: vemurafenib 0.031 | [1] 0.013 | barasertib 0.008 | [2] -0.042 | volasertib -0.01 | [3] 0.016 | [4] 0.044 | [5] -0.175 | saracatinib 0.004 | sotrastaurin 0.008

CIAO2A (UniProt Q9H5X1)
inactive: vemurafenib -0.028 | [1] -0.032 | barasertib 0.094 | [2] -0.042 | volasertib -0.007 | [3] 0.026 | [4] 0.233 | [5] -0.203 | saracatinib 0.033 | sotrastaurin 0.034

CKAP2 (UniProt Q8WWK9)
Chain of UniProt Q8WWK9 (Q8WWK9 whole entry, looked up): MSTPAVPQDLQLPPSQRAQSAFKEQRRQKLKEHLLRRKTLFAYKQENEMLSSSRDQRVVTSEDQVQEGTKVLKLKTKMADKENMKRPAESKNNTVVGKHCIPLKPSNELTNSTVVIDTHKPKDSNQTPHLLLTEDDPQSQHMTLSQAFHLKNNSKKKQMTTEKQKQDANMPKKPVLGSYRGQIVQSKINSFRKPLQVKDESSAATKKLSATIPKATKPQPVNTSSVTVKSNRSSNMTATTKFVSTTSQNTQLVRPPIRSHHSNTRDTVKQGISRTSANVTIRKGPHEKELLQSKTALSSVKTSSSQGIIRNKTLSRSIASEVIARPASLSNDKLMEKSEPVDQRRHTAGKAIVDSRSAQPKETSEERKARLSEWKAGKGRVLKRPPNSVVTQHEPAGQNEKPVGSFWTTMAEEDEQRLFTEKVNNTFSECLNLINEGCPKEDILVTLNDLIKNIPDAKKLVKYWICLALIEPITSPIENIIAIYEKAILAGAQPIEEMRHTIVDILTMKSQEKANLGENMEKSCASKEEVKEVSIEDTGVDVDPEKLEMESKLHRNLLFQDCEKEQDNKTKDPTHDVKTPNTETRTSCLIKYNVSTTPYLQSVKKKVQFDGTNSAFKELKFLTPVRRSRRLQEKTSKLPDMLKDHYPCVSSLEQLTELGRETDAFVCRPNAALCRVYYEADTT
inactive: vemurafenib -0.095 | [1] 0.01 | barasertib -0.014 | [2] 0.073 | volasertib 0.009 | [3] -0.024 | [4] 0.062 | [5] -0.094 | saracatinib 0.019 | sotrastaurin 0.019

DHFR (UniProt P00374)
active: [1] 0.206
inactive: vemurafenib -0.047 | barasertib 0.061 | [2] -0.035 | volasertib 0.013 | [3] 0.046 | [4] 0.072 | [5] -0.019 | saracatinib -0.008 | sotrastaurin 0.042

DOCK7 (UniProt Q96N67)
inactive: vemurafenib 0.045 | [1] 0.021 | barasertib 0.027 | [2] -0.057 | volasertib -0.01 | [3] 0 | [4] -0.068 | [5] -0.041 | saracatinib -0.028 | sotrastaurin 0.02

CSNK1A1 (UniProt P48729)
inactive: vemurafenib -0.044 | [1] 0.017 | barasertib -0.003 | [2] 0.078 | volasertib -0.066 | [3] 0.097 | [4] 0.065 | [5] 0.171 | saracatinib 0.02 | sotrastaurin 0.048

CINP isoform 3 (UniProt Q9BW66)
inactive: vemurafenib -0.071 | [1] 0.01 | barasertib 0.052 | [2] 0.098 | volasertib -0.05 | [3] -0.033 | [4] -0.331 | [5] 0.189 | saracatinib 0.047 | sotrastaurin 0.014

DDX54 isoform 2 (UniProt Q8TDD1)
inactive: vemurafenib -0.041 | [1] 0.017 | [2] -0.069 | volasertib -0.045 | [3] 0.053 | [4] -0.056 | [5] 0 | saracatinib -0.015 | sotrastaurin 0.045
active: barasertib -0.319

DDX4 (UniProt Q9NQI0)
Chain of UniProt Q9NQI0 (Q9NQI0 whole entry, looked up): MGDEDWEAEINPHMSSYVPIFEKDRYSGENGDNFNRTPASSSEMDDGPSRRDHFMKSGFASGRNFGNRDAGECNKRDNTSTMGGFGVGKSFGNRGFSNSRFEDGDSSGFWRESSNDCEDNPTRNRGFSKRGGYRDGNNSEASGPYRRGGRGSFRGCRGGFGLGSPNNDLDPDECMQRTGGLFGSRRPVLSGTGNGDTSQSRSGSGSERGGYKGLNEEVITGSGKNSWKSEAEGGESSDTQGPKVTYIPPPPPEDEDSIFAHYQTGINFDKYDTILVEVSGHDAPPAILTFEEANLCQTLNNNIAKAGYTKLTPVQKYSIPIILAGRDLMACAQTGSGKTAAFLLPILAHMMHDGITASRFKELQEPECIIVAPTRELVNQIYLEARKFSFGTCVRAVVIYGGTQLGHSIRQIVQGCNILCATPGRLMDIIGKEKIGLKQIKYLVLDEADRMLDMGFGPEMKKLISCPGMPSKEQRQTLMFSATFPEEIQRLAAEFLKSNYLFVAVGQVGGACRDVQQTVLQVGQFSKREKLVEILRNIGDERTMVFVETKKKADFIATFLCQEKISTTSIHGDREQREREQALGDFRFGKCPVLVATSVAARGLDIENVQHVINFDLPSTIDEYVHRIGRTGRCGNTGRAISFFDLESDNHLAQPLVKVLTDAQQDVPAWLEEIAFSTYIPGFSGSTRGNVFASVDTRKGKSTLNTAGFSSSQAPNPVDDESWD
inactive: vemurafenib -0.044 | [1] -0.015 | barasertib 0.069 | [2] -0.071 | volasertib -0.021 | [3] 0.015 | [4] -0.167 | [5] 0 | saracatinib -0.027

COTL1 (UniProt Q14019)
inactive: vemurafenib -0.002 | [1] -0.017 | barasertib -0.068 | [2] 0.019 | volasertib 0.02 | [3] 0.027 | [5] -0.076 | saracatinib -0.019 | sotrastaurin -0.045
active: [4] 0.37
